# Measured values published in PubChem BioAssay.
# For part of these data: Measured potencies and affinities stand elsewhere. Active and inactive are the calls of the source. Unless noted, how the calls were made is not given here.
# Key:
# [1] = antimalarial activity against Dd2 strain (AID 2302;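 active means growth inhibition above 50% at the single 2 µM test dose, taken to imply half-maximal potency below 2 µM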;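 further: 0% = DMSO untreated growth and 100% = chloroquine plus artemisinin killed control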); settings: P. falciparum Dd2 in RBCs, LDH growth readout, 72 h; at 2 µM; stronger effect = higher value
# [2] = HepG2 cytotoxicity, primary screen, cytotoxicity control for P. falciparum antimalarial project, cell-based, ATP luminescence (AID 2303;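 active means inhibition above 50%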;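 further: 0% = DMSO wells and 100% = digitonin-killed cells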); settings: HepG2 viability, 24-48 h, at 10 µM, stronger effect = higher value
# [3] = target: L-lactate dehydrogenase (Plasmodium falciparum (isolate CDC / Honduras)) (UniProt Q27743); assay: PfLDH activity inhibition – cell lysate, 3D7 strain, counter-screen for P. falciparum growth inhibition project (AID 2304);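 further: 0% = vehicle and 100% = reference inhibitor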; settings: P. falciparum 3D7 crude extract, LDH APAD/NBT absorbance; at 2 µM; stronger effect = higher value
# [4] = inhibition of 3D7 malaria parasite growth – strain 3D7 (AID 2306);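 further: 0% = DMSO wells and 100% = chloroquine plus artemisinin control wells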; settings: P. falciparum 3D7 erythrocytic growth, LDH absorbance, 72 h; at 2 µM; stronger effect = higher value
# [5] = target: Calcium-dependent protein kinase 1 (Plasmodium falciparum (isolate 3D7)) (UniProt P62344); assay: PfCDPK1 kinase inhibitors, biochemical, TCAMS library (AID 1159585; cut-off not given, nearly all actives have IC50 up to about 0.98 µM;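 further: inhibitors leave more ATP so luminescence rises with inhibition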); settings: recombinant PfCDPK1, Kinase-Glo ATP depletion luminescence
# [6] = target: Plasmodium falciparum protein kinase 6 (PK6, PF3D7_1337100) (UniProt Q8IDW1); assay: PfPK6 kinase inhibitors, biochemical, TCAMS library (AID 1159586); settings: recombinant PfPK6, Kinase-Glo ATP depletion luminescence
# [7] = target: Protein kinase 7 (PK7), Plasmodium falciparum 3D7 (PF3D7_0213400) (UniProt Q7YTF7); assay: inhibition of Plasmodium PK7 catalytic activity – biochemical, TCAMS antimalarial set, Kinase-Glo luminescence (AID 1159587); settings: recombinant PfPK7, Kinase-Glo ATP depletion luminescence
# [8] = target: Calcium-dependent protein kinase 4 (Plasmodium falciparum (isolate 3D7)) (UniProt Q8IBS5); assay: PfCDPK4 kinase inhibitors, biochemical, TCAMS library (AID 1159588; cut-off not given, nearly all actives have IC50 up to about 0.91 µM); settings: recombinant PfCDPK4, Kinase-Glo ATP depletion luminescence
# Calcium-dependent protein kinase 4 (Plasmodium falciparum (isolate 3D7)), sequence (Q8IBS5 whole entry, looked up): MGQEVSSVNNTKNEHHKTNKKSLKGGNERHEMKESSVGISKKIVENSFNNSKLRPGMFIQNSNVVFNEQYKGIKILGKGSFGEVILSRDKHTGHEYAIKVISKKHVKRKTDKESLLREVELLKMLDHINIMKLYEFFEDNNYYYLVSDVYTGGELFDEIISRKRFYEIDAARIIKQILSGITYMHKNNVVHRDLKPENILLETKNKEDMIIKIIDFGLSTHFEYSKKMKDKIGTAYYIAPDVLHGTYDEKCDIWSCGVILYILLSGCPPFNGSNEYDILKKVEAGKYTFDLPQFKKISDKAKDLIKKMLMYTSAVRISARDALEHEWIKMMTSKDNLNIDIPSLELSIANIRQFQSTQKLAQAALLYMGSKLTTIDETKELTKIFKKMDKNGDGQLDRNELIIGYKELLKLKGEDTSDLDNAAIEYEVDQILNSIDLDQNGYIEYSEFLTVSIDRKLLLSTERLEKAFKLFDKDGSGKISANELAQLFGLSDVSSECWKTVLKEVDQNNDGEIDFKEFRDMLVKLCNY
# Plasmodium falciparum protein kinase 6 (PK6, PF3D7_1337100), sequence (Q8IDW1 1-305): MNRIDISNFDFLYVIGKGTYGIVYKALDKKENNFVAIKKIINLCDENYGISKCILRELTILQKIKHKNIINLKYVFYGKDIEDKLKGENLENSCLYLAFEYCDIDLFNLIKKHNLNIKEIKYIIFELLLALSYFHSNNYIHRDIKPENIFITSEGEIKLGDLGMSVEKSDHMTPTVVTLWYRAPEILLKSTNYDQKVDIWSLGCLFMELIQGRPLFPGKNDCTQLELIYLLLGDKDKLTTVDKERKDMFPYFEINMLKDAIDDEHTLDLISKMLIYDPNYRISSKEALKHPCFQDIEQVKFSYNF
# Protein kinase 7 (PK7), Plasmodium falciparum 3D7 (PF3D7_0213400), sequence (Q7YTF7 1-343): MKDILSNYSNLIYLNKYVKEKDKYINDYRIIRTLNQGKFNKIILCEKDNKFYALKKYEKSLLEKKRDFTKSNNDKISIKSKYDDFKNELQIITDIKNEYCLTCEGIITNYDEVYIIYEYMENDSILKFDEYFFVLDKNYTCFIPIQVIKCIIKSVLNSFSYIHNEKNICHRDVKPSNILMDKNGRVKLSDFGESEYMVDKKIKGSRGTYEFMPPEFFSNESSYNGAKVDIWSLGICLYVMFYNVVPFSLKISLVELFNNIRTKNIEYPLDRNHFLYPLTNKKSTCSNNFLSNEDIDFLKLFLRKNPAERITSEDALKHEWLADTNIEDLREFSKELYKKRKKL
# L-lactate dehydrogenase (Plasmodium falciparum (isolate CDC / Honduras)), sequence (Q27743 whole entry, looked up): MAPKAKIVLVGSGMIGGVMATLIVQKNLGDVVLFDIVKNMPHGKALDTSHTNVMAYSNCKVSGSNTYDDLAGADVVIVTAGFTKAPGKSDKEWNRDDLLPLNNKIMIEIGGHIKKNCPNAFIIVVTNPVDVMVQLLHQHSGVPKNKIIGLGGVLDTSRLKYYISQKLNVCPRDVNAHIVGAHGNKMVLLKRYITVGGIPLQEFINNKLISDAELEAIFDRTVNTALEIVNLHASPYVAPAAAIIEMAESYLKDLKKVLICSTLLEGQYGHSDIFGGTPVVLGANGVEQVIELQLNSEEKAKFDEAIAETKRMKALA
# Calcium-dependent protein kinase 1 (Plasmodium falciparum (isolate 3D7)), sequence (P62344 whole entry, looked up): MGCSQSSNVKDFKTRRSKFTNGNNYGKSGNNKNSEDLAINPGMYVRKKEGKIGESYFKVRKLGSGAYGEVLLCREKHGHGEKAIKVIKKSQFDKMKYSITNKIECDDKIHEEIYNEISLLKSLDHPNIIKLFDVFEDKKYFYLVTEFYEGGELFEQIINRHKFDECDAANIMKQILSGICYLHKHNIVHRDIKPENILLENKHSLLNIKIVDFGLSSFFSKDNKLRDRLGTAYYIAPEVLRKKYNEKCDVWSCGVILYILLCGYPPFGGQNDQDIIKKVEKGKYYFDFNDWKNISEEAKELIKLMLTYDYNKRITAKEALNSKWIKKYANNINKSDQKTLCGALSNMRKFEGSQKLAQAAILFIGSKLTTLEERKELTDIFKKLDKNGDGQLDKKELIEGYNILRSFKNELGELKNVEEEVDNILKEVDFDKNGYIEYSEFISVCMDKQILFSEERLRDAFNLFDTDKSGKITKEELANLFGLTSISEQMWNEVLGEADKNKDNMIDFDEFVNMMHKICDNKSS
SMILES,growth inhibition [1],inhibition [2],inhibition [3],growth inhibition [4],outcome [5],outcome [6],outcome [7],outcome [8]
Cc1cc2c(cc1C(F)(F)F)N(C(=O)Nc1ccc(OCCN(C)C)c(C(F)(F)F)c1)CC2,23% (inactive),38% (inactive),-2% (inactive),93% (active),inactive,inactive,inactive,inactive
CN(C)CCOc1ccc(N2CCN(CCCCNC(=O)c3ccc(NC(=O)c4ccc(Cl)cc4)cc3)CC2)cc1,98% (active),13% (inactive),0% (inactive),99% (active),inactive,inactive,inactive,inactive
CCN(CC)CCCN(CCCN(CC)CC)c1cc(C)nc(Nc2ccc3cc(Br)ccc3c2)n1,73% (active),12% (inactive),3% (inactive),100% (active),inactive,inactive,inactive,inactive
